Common to all, as to assay: NCI-60 one-dose screen, 48 h (100 = growth as untreated, 0 = no growth, -100 = all killed)
Settings in all cases: 10 µM unless noted

The test system of assay [1] is SR leukemia.
Assay [2] has as its system RPMI-8226 leukemia.
For assay [3], the system named is OVCAR-8 ovarian.
Assay [4] concerns OVCAR-5 ovarian.
The test system of assay [5] is OVCAR-4 ovarian.
The subject of assay [6] is SK-OV-3 ovarian.
Assay [7] has as its system IGROV1 ovarian.
Assay [8] has as its system OVCAR-3 ovarian.
The subject of assay [9] is HS 578T breast.
The subject of assay [10] is NCI/ADR-RES ovarian.

About 83,000 compounds went through this panel and 20% of them were active in at least one assay; those are over-represented in the sample as a whole.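 Values shown are percent growth following 48 h exposure of cells in 96-well plates to a single concentration of compound; below 10 was considered active.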 A number with no mark means an inactive call. Activity calls are given as the source filed them.

As to `COc1ccc(OC)c(Nc2nnc(-c3ccc(O)c(OC)c3)o2)c1`, the growth in [1] is 52.4%; in assay [2], 75%; in assay [3], 83.6%; in [4], 70%; in assay [5], 63.1%; in assay [6], 53.4%. Moreover, the growth in [7] is 19.9%; in assay [8] it was 70.6%; in [9] it was 39.6%; in [10] it was 68.7%.
In the case of `CC1(C)COB(OCC(C)(C)COB2OCC(C)(C)CO2)OC1`, the growth in assay [1] was 102%; in assay [2] it was 118%; in [3], 100%; in assay [4], 108%; in assay [5] it was 113%; in assay [6], 109%. Also, the growth is 105% in assay [7], 110% in [8], 108% in [9] and 109% in assay [10].
As to `COc1ccc(CN2c3ccccc3Sc3ccccc32)cc1F`, the growth was 16.9% in assay [1]; 21.2% in assay [2]; 23.7% in assay [3]; 43.1% in assay [4]; 49.2% in assay [5]; 16.8% in [6]. For the same compound, the growth in assay [7] was 35.5%; in assay [8] it was -5.46% (active); in [9], 16.9%; in [10], 2.82% (active).
Take `CCCCNCCCCCNc1cc(OC)cc2cccnc12`: the growth in assay [1] is 71.1%; in [2], 76.9%; in [3], 99.3%; in [4], 91.4%; in [5] it was 60.1%; in assay [6], 95.2%. The growth in assay [7] is 118%; in assay [8] it was 107%; in assay [9], 99%; in assay [10], 95.9%.
Consider `O=C1/C(=C/c2ccccc2O)CC/C1=C\c1ccccc1O`, for which the growth in [1] was 8.12% (active); in assay [2], -6.74% (active); in [3], 68.9%; in assay [4], 126%; in assay [5], 63.4%; in [6] it was 102%. In addition, the growth in assay [7] was 32.1%; in assay [8], 30.9%; in assay [9], 70.7%; in assay [10], 72.7%.
In the case of `CN1CCN(C(=O)c2ccc(NC(=O)c3cc4c(nn3)NCCN4Cc3cc(Cl)ccc3Cl)cc2)CC1`, the growth in assay [1] is 0.181% (active); in assay [2] it was 65.3%; in assay [3], 91.1%; in [4] it was 56.4%; in [5], 72.8%; in [6] it was 88.4%. For the same compound, the growth in assay [7] is 81.3%; in [8], 89.8%; in assay [9], 76.9%; in [10], 95.7%.
Consider `C=CCn1c(SCC(=O)Nc2ccc(C(=O)/C=C/c3ccc(Cl)cc3)cc2)nnc1-c1ccc(Br)cc1`, for which the growth is 70.7% in assay [1]; -28.1% (active) in [2]; 57.6% in assay [3]; 98% in [4]; 57.6% in [5]; 138% in assay [6]. Moreover, the growth was 87.2% in assay [7], 85.5% in assay [8], 71.9% in assay [9] and 74.7% in [10].
Consider `c1ccc(Cn2cc3c(c2)-c2oncc2CC3)cc1`, for which the growth in assay [1] was 39.3%; in assay [2] it was 8.25% (active); in [3], 36.4%; in [4] it was 25.1%; in assay [5], 64.1%; in [6] it was 13.5%. The growth was 34.9% in assay [7], -23.8% (active) in [8], 1.9% (active) in [9] and 0.523% (active) in assay [10].
As for `Cc1c(O)cc(-c2cnc(Nc3ccccc3)s2)c(O)c1C`, the growth in assay [1] is 87.4%; in assay [2] it was 82.5%; in [3], 94%; in [4] it was 111%; in assay [5], 84.8%; in [6], 94.5%. Besides, the growth is 79.2% in [7], 102% in [8], 87.5% in assay [9] and 96.5% in assay [10].
As for `CCCCCOC(=O)c1c(C)[nH]c(/C=C2\N=C(c3ccc[nH]3)C=C2OC)c1C`, the growth was -30% (active) in assay [1]; -43.6% (active) in assay [2]; 7.42% (active) in [3]; -47.1% (active) in [4]; -7.23% (active) in [5]; 8.75% (active) in assay [6]. For the same compound, the growth in [7] is -14.1% (active); in assay [8], -52.4% (active); in assay [9], -23.5% (active); in assay [10] it was 5.69% (active).
As to `Cc1c2cnccc2c(C)c2c1c1cc(C#N)ccc1n2C`, the growth in assay [1] is 0.777% (active); in assay [2], -22.9% (active); in assay [3] it was 6.24% (active); in assay [4], -15% (active); in assay [5], -39.4% (active); in [6], -3.17% (active). Moreover, the growth is -11.4% (active) in assay [7], -7.57% (active) in [8], -18% (active) in assay [9] and -9.81% (active) in assay [10].
As to `CCCNC(=O)Nc1ccc2cc3ccc(NC(=O)NCCC)cc3nc2c1`, the growth is 37.2% in assay [1]; 76.1% in assay [2]; 74.5% in [3]; 90.1% in [4]; 65.2% in [5]; 95.1% in assay [6]. Moreover, the growth was 34.4% in assay [7], 70.1% in assay [8], 48.4% in assay [9] and 96.9% in assay [10].
For `C[PH+](c1nc2ccccc2nc1[PH+](C)C(C)(C)C)C(C)(C)C.C[PH+](c1nc2ccccc2nc1[PH+](C)C(C)(C)C)C(C)(C)C.[Au+].[Cl-]` (stereo not given), the growth is 6.59% (active) in assay [1]; -18.1% (active) in assay [2]; -54.3% (active) in assay [3]; -100% (active) in assay [4]; -100% (active) in assay [5]; -100% (active) in assay [6]. Also, the growth in [7] is -87.9% (active); in [8], -100% (active); in [9], -38.6% (active); in assay [10] it was -79.5% (active).

The values are drawn from PubChem BioAssay (NCI).
